ChEMBL document CHEMBL3988442, “University of Dundee, Small-Polar-MMV Screening Library” (2021)
In all, about 48,000 compounds went through this assay and about 13,000 (27%) showed an effect of 50% or more. This is one part of the list.

System: Wolbachia pipientis
Test: Anti-Wolbachia Cell-Based Screen
Type: functional
Parameters: scale not given: in the data most compounds retested in dose-response had high values
Settings: 5 µM

Structure (SMILES) | Percent Effect
Cc1nc(CN2CCOCC3(CCN(c4ncccn4)C3)C2)cs1.O=C(O)C(F)(F)F.O=C(O)C(F)(F)F (stereo not given) | -16.84%
Nc1ncccc1CN1C[C@H]2OC(=O)N(Cc3ccccn3)[C@H]2C1 | 0.5145%
Cc1cc(N2CCN3CCCCC3C2)n2nc(C)c(C)c2n1 (stereo not given) | 11.68%
CN(Cc1ccco1)[C@@H]1CN(Cc2cccnc2)[C@@H]2CCCO[C@H]12.O=C(O)C(F)(F)F.O=C(O)C(F)(F)F.O=C(O)C(F)(F)F | 8.312%
CCOC(=O)[C@@H]1[C@@H](c2ccccc2)CN2CCN(C(C)=O)C[C@H]12 | 87.07%
O=C(O)C(F)(F)F.O=C(O)C(F)(F)F.c1ccc(CO[C@@H]2CN(Cc3nccs3)[C@@H]3COC[C@@H]32)nc1 | 102.5%
CN(C)C(=O)CN1CCO[C@H]2CN(c3ccccn3)C[C@H]21 | -17.61%
O=C(O)C(F)(F)F.O=C(O)C(F)(F)F.c1cnc(N2CCO[C@H]3CN(CC4CC4)C[C@H]32)nc1 | 92.7%
Cc1cccnc1CC(C)N(C)Cc1cccs1 (stereo not given) | -8.458%
Cc1cccc(CNC(Cc2ccsc2)c2nccs2)n1 (stereo not given) | 152.6%
COc1cccc(Cn2cc(C3=CCN(CC(=O)N(C)C)CC3)cn2)c1 | 105.2%
O=C(Cc1cccnc1)N1CCC2(CC1)CCN(C1CCOC1)C2.O=C(O)C(F)(F)F.O=C(O)C(F)(F)F (stereo not given) | -0.1396%
O=C(O)C(F)(F)F.O=C(O)C(F)(F)F.c1cncc(CO[C@H]2CO[C@@]3(CCN(Cc4ccoc4)C3)C2)c1 | -6.874%
CC[C@H]1CN2CC[C@H]1C[C@@H]2CNCc1ccc2c(c1)OCO2 | 5.104%
Cc1ccc(CN2CC3(CCN(C(=O)c4cccnc4)C3)C2)o1.O=C(O)C(F)(F)F.O=C(O)C(F)(F)F | 90.74%
CNc1nccnc1C1CCN(C(C)C)CC1 | 92.81%
C[C@@H]1CN(C2CCOCC2)C[C@]12CCN(c1cccnc1)C2=O.O=C(O)C(F)(F)F.O=C(O)C(F)(F)F | 17.85%
CC(C)CN1C(=O)C2(CCCC2)NC1c1cccnc1 (stereo not given) | -3.888%
O=C(O)C(F)(F)F.O=C(O)C(F)(F)F.O=C1N(c2ccsc2)CCC12CCCN(Cc1ccccn1)C2 (stereo not given) | 2.891%
O=C(O)C(F)(F)F.O=C(O)C(F)(F)F.O=S(=O)(c1cccnc1)N1C[C@@H]2COC[C@]2(CN2CCOCC2)C1 | -9.184%
CN(C)C(=O)N1CCC2(C1)CN(c1cccnc1)C(=O)CN2C (stereo not given) | 109.4%
c1cc(CN2CCOCC3(CCNCC3)C2)ccn1 | -46.48%
CN(Cc1cncnc1)[C@H]1CN(Cc2ccco2)[C@@H]2CCCO[C@@H]21 | -12.03%
CCS(=O)(=O)N1CCc2c(CN3CCOCC3)cncc2C1.Cl.Cl | 105.6%
CN1CCc2nc3c(c(N)c2C1)CCCN3C | 105.5%

Structure (SMILES) | Percent Effect
Cc1nn(C)c2nc(N3CCCCC3c3cccnc3)sc12 (stereo not given) | 116.8%
Cc1nc[nH]c1CN1C[C@@H]2OCCN(c3ncccn3)[C@@H]2C1.O=C(O)C(F)(F)F | -20.21%
COCCO[C@@H]1C[C@H]2CN(C(=O)c3ccc(C)nc3)CCN2C1 | -21.72%
c1cc(COC[C@@]23CCC[C@@H]2CN(C2CCOCC2)C3)ccn1 | 95.49%
CC(Cn1cncn1)NCCN1CCc2ccccc21 (stereo not given) | 1.288%
Cc1nc(C2CCN(C(C)C)CC2)sc1Br | 83.07%
CCN1CC2(CC1=O)CN(Cc1ccccn1)CCN(C(C)=O)C2.O=C(O)C(F)(F)F.O=C(O)C(F)(F)F (stereo not given) | 108.4%
Fc1cnc(N2CCO[C@H]3CN(CC4CCCCC4)C[C@H]32)nc1.O=C(O)C(F)(F)F | 110%
Cc1cc(CN2C[C@H]3CCC[C@@]3(COCC3CCOCC3)C2)no1.O=C(O)C(F)(F)F | 1.109%
O=C(O)C(F)(F)F.O=C(O)C(F)(F)F.c1cncc(OC[C@@]23CCC[C@@H]2CN(CC2CCOCC2)C3)c1 | 108.6%
Cc1ccc2c(n1)N(CC1CC1)CCN(Cc1ccco1)C2.O=C(O)C(F)(F)F.O=C(O)C(F)(F)F | 13.96%
O=C(O)C(F)(F)F.c1cnc(N2CCOCC3(CCCN(Cc4cc[nH]n4)C3)C2)nc1 (stereo not given) | -14.28%
Cc1ccccc1C1(CN)CCCCC1 | 0.8163%
O=C(c1cccnc1)N1C[C@@H]2CC[C@H](C1)N(Cc1ncc[nH]1)C2 | -11.14%
CC(C)S(=O)(=O)N1C[C@@H](c2ccccc2)[C@H]2[C@H]1CCCCCN2C | 189.5%
CCN(CCc1ccccc1)Cn1nc(C)c2c(C)onc2c1=O | 9.974%
COCC(=O)N1C[C@@H]2OCCN(Cc3c(C)noc3C)[C@@H]2C1 | -12.28%
O=C(O)C(F)(F)F.O=C(O)C(F)(F)F.c1ccc(CN2C[C@H]3CCC[C@@]3(COCC3CCOCC3)C2)nc1 | 5.827%
CC(=O)N1CCN(Cc2ccncc2)CC2(CC(=O)N(C)C2)C1.O=C(O)C(F)(F)F.O=C(O)C(F)(F)F (stereo not given) | 112.8%
O=C(O)C(F)(F)F.O=C(O)C(F)(F)F.O=C1[C@H]2CN(Cc3ccoc3)C[C@H]2CN1Cc1cccnc1 | -13.37%
CC(C)N(C)Cc1cncc2c1CCN(Cc1cccs1)C2.Cl.Cl.Cl | 94.28%
COc1cccc(C2=CCN(CCN3CCCC3=O)CC2)c1 | -10.09%
O=C1[C@@H]2CCN(CC3CC3)C[C@@H]2OCCN1c1cccnc1 | -19.89%
O=C(O)C(F)(F)F.O=C(O)C(F)(F)F.O=C1CC2(CCN(CC3CC3)C2)CN1c1cccnc1 (stereo not given) | 7.384%
CCCN(CCN(C)C)C(=O)Cc1cn2ccsc2n1 | -3.087%

Structure (SMILES) | Percent Effect
CC1(C)C(C(=O)NCCC2CN(Cc3c[nH]cn3)CCO2)C1(C)C (stereo not given) | -1.625%
CC(C)N1CCC2(CC1)C(=O)N(c1cccnc1)c1c(F)cccc12.Cl | -0.101%
CCS(=O)(=O)N1CCOC2(CCCN(Cc3ccccn3)C2)C1.O=C(O)C(F)(F)F (stereo not given) | 109.8%
Cl.O=C(NCC(F)(F)F)C1=NOC2(CCCNC2)C1 (stereo not given) | 8.664%
O=C(NC[C@H]1C[C@@H]2CCN1C[C@@H]2CN1CCCCC1)Nc1ccccc1 | -4.847%
Cc1noc(C)c1CN1CCO[C@H]2CNC[C@H]21.Cl.Cl | -6.613%
CCc1nc(CC(=O)N2CCCC2CN2CCCC2)cs1 (stereo not given) | -9.906%
COc1ccccc1OCC(=O)N1CCN(Cc2noc(C)n2)CC1 | 5.502%
CC(C)(C)n1cc(C(=O)O)c(-c2ccc(F)cc2F)n1 | 0.2477%
COCCN1CCO[C@@H]2CN(Cc3ccccn3)C[C@@H]2C1.O=C(O)C(F)(F)F.O=C(O)C(F)(F)F.O=C(O)C(F)(F)F | -10.28%
CN(C[C@H]1CN2CC[C@H]1C[C@@H]2CNC(=O)c1ccco1)c1ccccc1 | -3.253%
O=C(O)C(F)(F)F.O=C(O)C(F)(F)F.c1ccc(CN2CCCC3(CCN(CC4CCCO4)CC3)C2)nc1 (stereo not given) | 98.44%
O=C(O)C(F)(F)F.O=S(=O)(C1CC1)N1CCOC2(CCCN(Cc3ccccn3)C2)C1 (stereo not given) | 85.16%
COCc1cncc2c1CCN(Cc1cnn(C)c1)C2.O=C(O)C(F)(F)F.O=C(O)C(F)(F)F | 0.729%
Cn1cc(N2C[C@@H]3CN(Cc4ccccn4)C[C@@H]3C2=O)cn1.O=C(O)C(F)(F)F.O=C(O)C(F)(F)F | -17.49%
O=C(N[C@@H]1CN(Cc2ccccn2)[C@@H]2COC[C@@H]21)C1CCC1.O=C(O)C(F)(F)F | -10.37%
CC(C)(C)c1cn(C[C@H]2CC3CCN2C[C@@H]3C(=O)N2CCOCC2)nn1 (stereo not given in full) | -7.534%
C[C@@H]1CN(C2CCOC2)C[C@]12CCN(c1cccnc1)C2=O.O=C(O)C(F)(F)F.O=C(O)C(F)(F)F (stereo not given in full) | 8.884%
O=C1NCc2ccccc2CC12CCN(Cc1ccncc1Cl)C2 (stereo not given) | 100.7%
O=C(O)C(F)(F)F.O=C(O)C(F)(F)F.c1cnc(N2CCO[C@H]3CN(Cc4ccsc4)C[C@H]32)nc1 | 14.83%
COc1ccc(C2SCC(=O)Nc3ccsc32)cc1OC (stereo not given) | -3.857%
CC(C)c1cc(N2CCC3(CC2)CN(C)CCN3C)ncn1 | -0.4054%
Cn1cnc(S(=O)(=O)N2C[C@H]3CN(Cc4cccnc4)C[C@H]3C2)c1.O=C(O)C(F)(F)F.O=C(O)C(F)(F)F.O=C(O)C(F)(F)F | -11.02%
CC(C)N1CCC2(CC1)C(=O)N(c1cccnc1)c1ccc(F)cc12.Cl | -1.595%
O=C(O)C(F)(F)F.O=C(O)C(F)(F)F.c1ccc(CO[C@H]2CO[C@@]3(CCN(Cc4ccoc4)C3)C2)nc1 | -0.8411%
